Reference: PubChem BioAssay AID1950 (The Scripps Research Institute Molecular Screening Center, 2009)
Hit rate of the full screen: of about 300,000 compounds, about 1,000 (0.33%) were called active. Only a selection was taken, and actives are over-represented in it overall. A number with no mark means an inactive call. Cut-off read from the data, not from the text of the source: active = inhibition above about 28%; inactive = the rest.

system: EBNA-1 (Epstein-Barr virus nuclear antigen 1), Human herpesvirus 4; assay: blockers of EBV EBNA-1 binding to DNA – biochemical, fluorescence polarization, primary screen (AID 1950); details: EBNA-1 DNA binding, at 14.8 µM, active compounds read high

| SMILES | inhibition |
| --- | --- |
| CC(=O)c1cc2c(cc1NC(=O)Cn1nc(-c3ccc(F)cc3)ccc1=O)OCO2 | -3.93% |
| CC/C(O)=C1\C(=O)CC(C)(C)CC1=NCCc1nc2ccccc2[nH]1 | 0.38% |
| CN(C)CCOc1cccc(Br)c1 | 2.94% |
| CN(C)[C@@H]1C(=O)C(C(N)=O)=C(O)[C@@]2(O)C(=O)C3=C(O)c4c(O)ccc(Cl)c4[C@@H](O)[C@H]3C[C@@H]12 | 14.1% |
| O=C(C1CCC1)N1CCc2cc(S(=O)(=O)NCc3cccnc3)ccc21 | 8.39% |
| CCNS(=O)(=O)c1ccc(CCC(=O)N2CCN(c3cc(Cl)ccc3C)CC2)cc1 | -2.62% |
| CCCn1c(N)c(C(=O)CSc2nc3ccccc3c(=O)n2-c2ccc(OC)cc2)c(=O)[nH]c1=O | 5.25% |
| Cc1ccc(CNC(=O)c2cccnc2Cl)cc1 | -0.4% |
| CCOc1cccc(NC(=O)Cn2nc(-c3ccc4c(c3)OCCO4)ccc2=O)c1 | 35% (active) |
| COc1ccccc1NC(=O)CSc1nc2sc3c(c2c(=O)n1-c1ccccc1)CCN(C)C3 | -6.51% |
| CCOc1cc(C2C(C(=O)c3ccco3)=C(O)C(=O)N2Cc2ccccc2)ccc1O (configuration not stated) | 1.15% |
| COc1ccc(C(=O)CSc2nnc(NC(=O)C3CC(=O)N(c4cccc(OC)c4)C3)s2)cc1 (configuration not stated) | 51.4% (active) |
| O=C(CCCn1c(SCC(=O)c2ccc(F)cc2)nc2ccccc2c1=O)NCc1ccco1 | 37.8% (active) |
| CCOc1ccc(C(=O)NC(=S)Nc2ccc(N3CCOCC3)c(Cl)c2)cc1[N+](=O)[O-] | 7.49% |
| CCOc1ccc(N=C2NC(=O)S/C2=C\c2ccc(O)cc2)cc1 | 22% |
| COc1ccc(S(=O)(=O)Nc2ccc(S(=O)(=O)N3CCCCC3)cc2)cc1OC | -12.3% |
| COc1ccc(C)cc1NC(=O)NCCCCc1ccccc1 | 2.71% |
| CCOc1ccc(NC(=O)c2ccc(NC(=O)COC(=O)c3ccc(NC(=O)CC#N)cc3)cc2)cc1 | 31.4% (active) |
| COc1ccc(-c2nn(-c3ccccc3)cc2/C=C2/SC(=S)N(CCCC(=O)O)C2=O)c(C)c1 | 5.71% |

| SMILES | inhibition |
| --- | --- |
| COc1ccc2c(c1)C(C)=CC(C)(C)N2C(=O)CNCc1ccc2c(c1)OCO2 | 3.99% |
| C=CCN(c1ccc(Cl)cc1)S(=O)(=O)c1cccc(C(=O)OCC(=O)N(C)C)c1 | 11.1% |
| O=C(COc1ccc([N+](=O)[O-])cc1)Nc1cccc(C(=O)Nc2ccccc2C(=O)O)c1 | 8.21% |
| COc1ccc2nc(SCc3ccccc3)nc(C)c2c1 | 11.4% |
| O=C(CCCn1c(SCC(=O)c2ccccc2)nc2ccccc2c1=O)NCC1CCCO1 (configuration not stated) | 1.63% |
| CCCCNC(=O)CCn1nc(-c2ccc(Cl)cc2)ccc1=O | -9.91% |
| Cc1cccc(NC(=O)NC2(C)CCS(=O)(=O)C2)c1 (configuration not stated) | -12.1% |
| Cc1ccc2c(C)c(C(=O)N(C)Cc3ccncn3)oc2c1C | 3.76% |
| O=C(Cn1c(NCCO)nc2ccccc21)c1ccc(Cl)cc1Cl | -13.3% |
| CC(Sc1nc2c([nH]c3ccccc32)c(=O)n1C)c1ccccc1 (configuration not stated) | 13.4% |
| Cc1ccc(NC(=O)c2cc(-c3ccccc3O)n[nH]2)cc1C | -0.09% |
| CC(C)c1ccc(NC(=S)NC2CC3C=CC2C3)cc1 (configuration not stated) | -1.5% |
| Cc1ccc2nc(-c3ccc(NC(=O)CN(C)S(=O)(=O)c4ccccc4)cc3)sc2c1 | 72.6% (active) |
| COc1cc(NS(=O)(=O)c2ccc(N=Cc3c(C)[nH]n(-c4ccccc4)c3=O)cc2)nc(OC)n1 | 14.1% |
| C=CCOC(=O)C1=C[C@H](c2ccc(Br)cc2)C[C@H](OCCCCO)O1 | 8.07% |
| COc1ccc(CN2C(=O)CC(Cc3ccc(C)cc3)C2=O)cc1OC (configuration not stated) | 9.56% |
| COC(=O)C1=C(C)N(C(C)c2ccccc2)C(=O)/C1=C\c1ccco1 (configuration not stated) | 9.16% |
| CC(CCN1CCN=C1N(C)C)c1ccccc1 (configuration not stated) | -6.72% |
| COc1ccc(/C=C2\SC(=S)N(CCCC(=O)NC3CCCC3)C2=O)cc1OC | -4.95% |

| SMILES | inhibition |
| --- | --- |
| O=C(NCCOc1cccnc1)c1ccc(OC2CCN(Cc3ccccn3)CC2)cc1 | 6.33% |
| CC(=O)C1=C(O)C(=O)N(c2ccc(Br)cc2)C1c1ccc([N+](=O)[O-])cc1 (configuration not stated) | -5.58% |
| CCc1ccc(C(=O)NN=C2CCCCCC2)s1 | 4.85% |
| O=C(CC(=O)N/N=C\c1cccc(Cl)c1Cl)NCc1ccccc1 | 0.69% |
| COC(=O)c1ccccc1NC(=O)CSc1nc2c(c(=O)[nH]1)CCC2 | -3.59% |
| COc1cccc(CNS(=O)(=O)c2csc(C(N)=O)c2)c1 | -4.82% |
| CCOc1ccc(CCNC(=O)COC(=O)c2ccc(F)c(S(=O)(=O)N3CCOCC3)c2)cc1OCC | -5.23% |
| CCC(=O)Nc1ccc(S(=O)(=O)Nc2c(NC)c3ccccc3oc2=O)cc1 | 8.74% |
| CCOC(=O)c1ccc[n+](CC(=O)Nc2ccccc2OC(F)F)c1 | -2.1% |
| CCOc1[nH]n(-c2ccc(Cl)cc2)c(=O)c1C=Nc1ccc(O)cc1 | 36.6% (active) |
| O=C(Nc1cccc(Br)c1)c1ccc2snnc2c1 | -4.42% |
| Cc1sc2c(c1C)c(=O)n(-c1ccccc1)c(=O)n2CC(=O)NCC1CCCO1 (configuration not stated) | 1.39% |
| Cc1ccc(O)c(/C=N/NC(=O)COc2ccc3c(C)cc(=O)oc3c2)c1 | 27.9% (active) |
| COc1cccc(N(CC(=O)Nc2cccc(F)c2)S(C)(=O)=O)c1 | -2.72% |
| COc1ccc(-c2nonc2NC(=O)c2oc3ccc(F)cc3c2C)cc1OC | 34.8% (active) |
| Cc1ccc(-n2c(C)cc(/C=C(\C#N)C(=O)NCC3CCCO3)c2C)cc1 (configuration not stated) | 7.66% |
| COc1ccccc1C(=O)COC(=O)CNS(=O)(=O)c1ccc(NC(C)=O)cc1 | 0.54% |
| COc1ccc(C)cc1NC(=O)NCc1ccccn1 | 110% (active) |
| CC(=O)c1ccc(NC(=O)C2CC(=O)Nc3nc4ccccc4n32)cc1 (configuration not stated) | -7.52% |
